# Laboratory results from PubChem BioAssay AID651789 (National Center for Advancing Translational Sciences (NCATS), 2012).
# Results filed as inconclusive are left out. Active and inactive are the calls of the source. The call rests on the fitted dose curve; in most records, active means well fitted inhibition curve with a large enough effect; inconclusive means small, poorly fitted or top-dose-only effect; inactive means no such curve, though single readings can be large or run the other way.
# Experiment: Acumen qHTS Assay for Inhibitors of the mTORC1 Signaling Pathway in WT MEF Cells: Hit Validation; further: nearly all actives have a fitted effect of over 60% in size;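 on activity change, negative = inhibition: phospho-rpS6 Ser235/236 immunofluorescence normalised to propidium iodide cell stain; percent of cells above a cutoff set by 7.5 nM rapamycin treated wells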
# Conditions: Acumen imaging; series mostly up to 37.3 µM; activity change, negative = inhibition: at the top concentration
# Outline: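 Read-out is immunofluorescent phospho-rpS6 (Ser235/236) normalised to PI-stained cell number, reported as % active cells using a 7.5 nM rapamycin threshold. Cells: WT or Tsc2-/-, p53-/- MEFs, compound-exposed 24 h at 37C; PI count also tracks viability.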
# Potency means the concentration at half of the fitted maximal effect.
Compound,"activity change, negative = inhibition",Potency
CCc1ccc(-c2nc(CSCC(=O)NCc3ccc(C)cc3)c(C)o2)cc1,34.2% (inactive),–
CN1CCN(C2(CNC(=O)COc3ccc(C(C)(C)C)cc3)CCCCC2)CC1,-2.29% (inactive),–
CCCc1oc2ccc(NS(=O)(=O)c3ccc(OC)cc3)cc2c1C(=O)OCC,–,0.585 µM (active)
CCCCC(CC)CNC(=O)c1ccc(Cn2c(=O)[nH]c3cc(OC)c(OC)cc3c2=O)cc1 (centres undefined),–,13.1 µM (active)
Cc1ccc(CN(Cc2ccco2)C(=O)c2cccc(C)c2)cc1,8.98% (inactive),–
CCN(CC)Cc1c(NC(=O)c2ccc(OC)cc2)sc2c1CCCC2,39.6% (inactive),–
CCN1CCOC(=O)C1CC(=O)Nc1cc(C)ccc1OC (centres undefined),–,16.5 µM (active)
CC(C)OCCCn1c(=O)c2ccccc2n2c(-c3ccc(F)cc3)nnc12,8.37% (inactive),–
CCOC(=O)c1ccc2ncc(C(=O)OCC)c(NCCc3ccc(OC)c(OC)c3)c2c1,10.7% (inactive),–
CC(C)(C)c1ccc(C2NC(=O)c3n[nH]c(-c4cccs4)c32)cc1 (centres undefined),40.3% (inactive),–
Cc1cccc(C(=O)Nc2c(C(=O)NCc3ccc(Cl)cc3)sc3nc(C)cc(C)c23)c1,-6.11% (inactive),–
Cc1ccccc1C(=O)N1CCN(CCc2ccccn2)CC1,3.82% (inactive),–
COc1ccc(C)cc1NC(=O)C(Cc1ccccc1)NS(=O)(=O)c1ccc(Br)s1 (centres undefined),6.44% (inactive),–
COc1cc(C(=O)n2nc(C)c(Sc3ccc(Cl)cc3)c2C)cc(OC)c1OC,30.6% (inactive),–
COc1ccccc1CNC(=O)CCCn1c(=O)c2cccn2c2ccccc21,3.82% (inactive),–
Cc1cccc(Nc2ncc(NC(=O)c3cccc(F)c3)c(Nc3cccc(C)c3)n2)c1,–,5.85 µM (active)
CC(C)c1nnc(NC(=O)c2nc(S(=O)(=O)Cc3ccccc3)ncc2Cl)s1,–,5.21 µM (active)
O=C(NCc1ccccc1)c1ccc2c(c1)N(Cc1ccccc1F)C(=O)c1ccccc1S2=O (centres undefined),20.8% (inactive),–
Cc1ccc(NC(=O)CCNS(=O)(=O)c2cccc3nonc23)cc1Cl,-0.763% (inactive),–
Cc1cccc(-c2nc3c(cnn3-c3ccccc3)c(=O)n2-c2ccc(Br)cc2)c1,-27.2% (inactive),–
CCC1=Nc2cc(C(=O)NC3CCCC3)ccc2Sc2ccc(Cl)cc21,–,2.07 µM (active)
CC(C)N(C(=O)CSc1nc2ccc(Cl)cc2[nH]1)c1ccccc1,-24% (inactive),–
CCN(CC)CCn1c(=N)n(CCOc2ccccc2Cl)c2ccccc21,–,9.27 µM (active)
CCCS(=O)(=O)c1c(S(=O)(=O)CCC)c2cc(C(C)(C)C)ccn2c1C(=O)c1ccc(OC)c(OC)c1,-3.05% (inactive),–
